Results: ChEMBL document CHEMBL4513216, “Probing the Open Global Health Chemical Diversity Library for Multistage-Active Starting Points for Next-Generation Antimalarials” (ACS Infect Dis, 2020)
Screen size: about 69,000 compounds; about 8,600 (12%) showed an effect of 50% or more. Only a selection was taken, and strong results are over-represented in it overall.

These molecules were tested on Plasmodium berghei (assay: Screen against P. berghei liver stage (PbLuc), transformed with Luciferase, at 10uM). Settings: tested at 10 uM.
Type: functional, HepG2

| Structure (SMILES) | INHIBITION |
| --- | --- |
| CC(C)N(C)S(=O)(=O)c1ccc2c(c1)CCN(C(=O)c1cscn1)C2 | 65.2% |
| O=C([C@H]1CC[C@@H]2[C@@H](CCN2Cc2nccs2)O1)N1CCOCC1 | -1.12% |
| CCn1c(=O)n(CC)c2cc(S(N)(=O)=O)ccc21 | 29.1% |
| CCc1nnc(Nc2cccc(C3CCN(c4cnccn4)CC3)n2)s1 | 36.4% |
| COc1cc(CN2CCN(c3cccc(OC)c3)C(=O)C2)cc(OC)c1 | 58.5% |
| Cc1noc([C@H]2COC[C@H]3CN(C(=O)Cc4cccc(F)c4)C[C@H]32)n1 | 38.5% |
| Cc1nc(CN2CCN(C(=O)Cc3cccc(Cl)c3)CC2)no1 | -2.04% |
| Cn1ccc2c(-c3cc(N4CCOCC4)ncn3)ccnc21 | -3.96% |
| CCCS(=O)(=O)NCc1cccnc1OCC | -1.53% |
| O=C(CC1CC1)N1CCC(O)(CN2CCN(c3ccccc3)CC2)C1 (stereo not drawn) | 17.4% |
| Cc1nc(C(=O)N2CCCC2c2c(C)nn(C)c2C)cs1 (stereo not drawn) | 13.3% |
| COCc1cccc(CNc2cnn(C(C)(C)C)c(=O)c2Cl)c1 | 70.6% |
| COc1cc(N2C[C@@H]3COC[C@]3(COc3ccccn3)C2)ncn1 | -6.3% |
| CCOc1ccccc1NC(=O)N(CCO)Cc1ccsc1 | -8.51% |
| CCCn1nc2c(cc1=O)CN(CCN1CCCC1=O)CC2 | -7.35% |
| Nc1ncnc2nc(C3CCN(C(=O)Cc4ccc(F)cc4)C3)ccc12 (stereo not drawn) | -19.9% |
| Cc1cc(C)n(CC2CCCN2C(=O)c2ccc3c(c2)COC3)n1 (stereo not drawn) | 51.6% |
| O=C(c1cncs1)N1CCOCC(Cc2ccncn2)C1 (stereo not drawn) | 11.235% |
| OC(COCc1ccccc1)CN1CCC(Cn2cccn2)CC1 (stereo not drawn) | 43.5% |
| O=C(O)c1csc(NCCc2ccccc2)n1 | 34.2% |
| NC1CCN(S(=O)(=O)c2ccc(C(=O)N3CCSCC3)cc2)C1 (stereo not drawn) | 2.49% |
| c1cncc(OCc2nc(C3CC3)nn2-c2ccc3c(c2)OCCO3)c1 | 25.4% |

| Structure (SMILES) | INHIBITION |
| --- | --- |
| Cc1ccc(S(=O)(=O)N2C[C@H]3C[C@H](NC(=O)c4cc(C)no4)[C@H]3C2)cc1 | 5.11% |
| O=C(CCCc1cccs1)N1CCC(N2CCNC2=O)CC1 | 70.8% |
| Cc1csc(CNC(=O)N(C)Cc2ccc([S+](C)[O-])cc2)n1 (stereo not drawn) | 20.6% |
| c1cnn(CC2CN(CC3CCCCC3)CCO2)c1 (stereo not drawn) | -71.2% |
| Cc1nn(CN(Cc2ccsc2)C2CC2)c(=O)c2noc(C)c12 | 63.8% |
| CC(C)c1nnc(CN2CCCC(Cn3cncn3)C2)o1 (stereo not drawn) | 22.03% |
| COCCNc1cc(-c2cccc(C(=O)O)c2C)c2cc[nH]c2n1 | 58.5% |
| Cc1ccc(N(CC(=O)c2ccc(Br)cc2)C2=NCCCCC2)cc1 | 87.6% |
| Cc1nnc(SCC(=O)Nc2csc3nc(=O)c(C)nn23)s1 | 36.3% |
| CCn1cnnc1C1CCN(C(=O)c2cnc(C)s2)CC1 | 27.6% |
| Cc1nn(CCO)c(C)c1CNC1CCOc2ccccc21 (stereo not drawn) | 13% |
| c1nc(N2CCCC2Cn2cncn2)c2ccsc2n1 (stereo not drawn) | 33% |
| COCC(=O)NCCCn1nc2ccccn2c1=O | 19.7% |
| Cc1cc(N2CCC(CC(N)=O)CC2)nc(-c2ccncc2)n1 | 16.1% |
| Cc1cc(C)c2nc(CN3CCOCC(O)C3)cc(O)c2c1 (stereo not drawn) | 17.6% |
| Cc1cc(NC(=O)NCC(C)N2CCOCC2)n(C)n1 (stereo not drawn) | -17% |
| Cc1nc(CC(=O)N2CCc3nc(-c4cnccn4)nc(O)c3C2)cs1 | 59.3% |
| OC(CN(Cc1ccccc1)Cc1ccon1)c1ccco1 (stereo not drawn) | -21% |
| CCN(CC)C(=O)c1cccc(Cn2nc(C)cc2C)c1 | 10.5% |
| CCN(C)c1ncnc2c1CCN(S(=O)(=O)c1ccccc1)CC2 | 43.9% |
| CC(NC(=O)NCc1ccccn1)c1ccc2c(c1)CCC(=O)N2 (stereo not drawn) | -75.2% |
| Cc1csc(CNC(=O)CCCc2cccs2)n1 | 3.48% |

| Structure (SMILES) | INHIBITION |
| --- | --- |
| O=C(CN1CCC(c2nnc(C(F)(F)F)o2)CC1)Nc1cccnc1 | -17.8% |
| CCn1ncnc1C1CC(=O)NCc2nc(N)sc21 (stereo not drawn) | 19.7% |
| CCc1nnc2n1CCN(C(=O)c1cc3cc(C)ccc3[nH]1)C2 | 10% |
| Cc1nc(CN2CCC3(CCCN(Cc4cnn(C)c4)C3)C2=O)cs1 (stereo not drawn) | -0.912% |
| Cc1nn(C)c(C)c1-c1ccc(=O)n(C(C)C(=O)NCc2ccco2)n1 (stereo not drawn) | 15.7% |
| c1ccc(C2CN(C3CC3)CC3(CCN(Cc4cscn4)CC3)C2)cc1 (stereo not drawn) | 70.1% |
| CN1CCN(C(=O)C2CCCc3[nH]ncc32)CC1 (stereo not drawn) | -3.12% |
| c1csc(CN2CCC3(CC2)COCCN3CC2CC2)n1 | 50.7% |
| O=C([C@H]1C[C@H]2OCC[C@H]2N(C(=O)c2ccncc2)C1)N1CCCC1 | -23.8% |
| O=C(c1cnn2c1OCCC2)N1CCC(Cc2ccccc2)CC1 | 13.6% |
| CSc1nnc(C2CCN(C(=O)N3CCOCC3)CC2)n1C(C)C | 40.85% |
| O=C1NCCN1C1CCCN(Cc2coc(-c3cccs3)n2)C1 (stereo not drawn) | 33.3% |
| Cc1ccn2cc(C(=O)N3CCCC(Cn4cc(CO)nn4)C3)nc2c1 (stereo not drawn) | 36.7% |
| CCN1CC2(CC1=O)CN(Cc1ccco1)CCN(C(=O)N(C)C)C2 (stereo not drawn) | 5.14% |
| COc1ccc(CCN(C)C2CCCN(Cc3noc(C)n3)C2)cc1 (stereo not drawn) | -42.3% |
| COC(=O)[C@@H]1CCCN1C(=O)c1cn(C/C=C/c2ccccc2)nn1 | 52.6% |
| O=C(NCC1CCC1)c1ccnc(-n2ccnc2)c1 | -13.6% |
| Cc1csc(C2CCCCN2C(=O)c2cn[nH]c2C)n1 (stereo not drawn) | 11.6% |
| Cc1nn(C)c(Cl)c1C1CCCN1Cc1cn2ccsc2n1 (stereo not drawn) | 24.8% |
| COc1ccc(C2SC(C)=Nc3c2c(=O)[nH]n3C2CCCC2)cc1O (stereo not drawn) | -6.09% |
| N[C@@H](Cc1c[nH]cn1)C(=O)N1CCC(Oc2ccc(Cl)cc2)CC1 | 43.9% |
| COc1ccc2c(C)c(C(=O)NC3CCCOC3)oc2c1 (stereo not drawn) | 60.9% |

| Structure (SMILES) | INHIBITION |
| --- | --- |
| Cc1nnc2n1CCN(C(=O)C1CCC(n3cccc3)CC1)C2 (stereo not drawn) | 20.8% |
| CCc1nc(C)ncc1C(=O)N1CCOC(c2nc(C)n[nH]2)C1 (stereo not drawn) | 23.5% |
| c1csc(CCNC2CCc3ncnn3C2)c1 (stereo not drawn) | 68.8% |
| CC(C)N1CCC(c2n[nH]cc2S(C)(=O)=O)CC1 | -8.58% |
| CN(C)c1cc(CNC(=O)c2cc(F)ccc2F)ccn1 | -2.53% |
| CCn1nc(CC(C)C)cc1C(=O)N1C[C@H](O)[C@@H](N2CCCCC2)C1 | 29.7% |
| CN1C(=O)CC(c2cnn(C)c2)C12CCN(C(=O)c1cccn1C)CC2 (stereo not drawn) | 26.4% |
| CC1CN(Cc2noc(C3CC3)n2)CCN1Cc1noc(C2CC2)n1 (stereo not drawn) | 33.8% |
| COC(=O)c1ccc(N2CCN(C(=O)c3cnccn3)C(C)C2)cc1 (stereo not drawn) | -23.8% |
| O=C(O)c1cc(-c2ccncc2)cc(S(=O)(=O)N2CCCCCC2)c1 | -8% |
| CN(C)c1cc(C(=O)N2CCCC2c2cnn(C)c2)ccn1 (stereo not drawn) | 22.3% |
| O=c1c2c[nH]c(N3CCOCC3)nc-2cn1-c1ccc2c(c1)OCO2 | -21.5% |
| Cc1cccc(CN2CCS(=O)(=O)[C@@H]3CCN(S(C)(=O)=O)CC[C@@H]32)n1 | 39.3% |
| Cc1nnc(N2CCCC3(CN(Cc4ccc(F)cc4)CCO3)C2)o1 (stereo not drawn) | 57.4% |
| CC(NC(=O)c1ccc(=O)n(C)c1)c1ccc(OCC2CC2)c(F)c1 (stereo not drawn) | 40.97% |
| CCOCC1CN(Cc2ccc(OC)cc2)Cc2nn(C)cc21 (stereo not drawn) | 30.7% |
| CCOCC1CN(Cc2cnn(C)c2)Cc2nn(C)cc21 (stereo not drawn) | 18.2% |
| COCc1noc(Cn2c(=O)[nH]c3ccccc32)n1 | 74% |
| Cc1nc(C)n(C2CCCN(C(=O)c3ccc(CN(C)C)cc3)C2)n1 (stereo not drawn) | 5.45% |
| O=C(NCc1nn(-c2ccccc2)c2c1CCC2)N1CCCC(O)C1 (stereo not drawn) | -49.4% |
| COc1ccccc1C(O)CNC(=O)NCc1cc[nH]n1 (stereo not drawn) | 26.4% |
| CN(C)c1cc(C(=O)N2CCCCCC2)ccn1 | 5.308% |

| Structure (SMILES) | INHIBITION |
| --- | --- |
| Cc1cc(C)c(CNC(=O)N2CCCC2c2ccccn2)c(=O)[nH]1 (stereo not drawn) | -14.7% |
| Cc1cnc(N2CCc3c(c(COc4cncnc4)nn3C)C2)nc1 | 53.9% |
| COc1ccc(-n2cc3nc(N4CCCC4)[nH]cc-3c2=O)cc1Cl | 30.8% |
| Cc1ccc2cc(C(=O)N3CCC(O)(C(F)(F)F)CC3)ccc2n1 | 51.7% |
| Cc1nn(C)c2ncc(CN3CCN(Cc4ccco4)CC3)cc12 | 21.2% |
| COc1ccc2c(c1)OCC(CNC1CCc3ncnn3C1)=C2 (stereo not drawn) | 35.1% |
| CCOC(=O)N1CCN(C(=O)c2cc(-c3ccc(C)cc3)on2)CC1 | 23.4% |
| CCC(=O)c1ccccc1NN1c2ccccc2C(=O)C1(C)OC (stereo not drawn) | 17.6% |
| O=S(=O)(C1CC1)N1CCO[C@@H]2CC(COCc3cccnc3)C[C@H]21 (stereo partly drawn) | 34.5% |
| Cc1nn(C)cc1C1=NS(=O)(=O)N(C)C(C(=O)Nc2ccc(Br)cc2)=C1 | 82.4% |
| CN(Cc1nnc(C2CC2)n1C)C1CCN(Cc2ccccc2F)C1 (stereo not drawn) | -3.19% |
| C[C@@H]1CN(Cc2cccnc2)C[C@]12CCN(CCN1CCCC1)C2=O | 37.1% |
| Cc1nc2[nH]cnc(NCCCN3CCOCC3)c-2n1 | 5.03% |
| Cc1cnc(C(=O)N2CCN(Cc3csc(C)n3)CC2)cn1 | -26.1% |
| O=C(NCC1CC1)[C@H]1CC[C@@H]2[C@@H](CCN2Cc2ccoc2)O1 | 26.8% |
| CSC(C)Cc1c(-c2ccccc2)ncn1CCCNc1cccnc1 (stereo not drawn) | 82.5% |
| Cc1c(C(C)NC2CSCCSC2)cnn1-c1ccc(F)cc1F (stereo not drawn) | 43.7% |
| CCC(CC)N(C)S(=O)(=O)c1ccc(CCNC(C)=O)s1 | -79.8% |
| Cn1ccnc1-c1nc(NC2CCCC2)ncc1-c1cccc(F)c1 | 63.8% |
| CC(CO)(NCc1noc(Cc2ccccc2)n1)C1CCCCC1 (stereo not drawn) | -1.7% |
